Compounds with a hit are over-represented: about 3.4% of the library has one in this group of screens.
GPR151 ag: activates the human receptor GPR151. PathHunter beta-arrestin GPR151 cells, luminescence. activation, % at 11.2 µM. Q8TDV0. hit rate 1% among 650,000; in the data active means activation above about 4.9%;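 further: 0% = median of compound wells and 100% = cells with positive control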
TEAD-YAP block: TEAD-YAP interaction inhibition; HEK-TIYL cells, TEAD-Gal4/YAP UAS-luciferase luminescence; inhibition, % at 9.12 µM; hit rate 1.4% among 640,000; AID 1259422; in the data active means inhibition above about 32%;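 further: 0% = median of test compound wells and 100% = reference inhibitor wells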
FBW7 act: activators of human E3 ligase FBW7; hit rate 0.13% among 650,000; normalized activity (activation), % at 26.1 µM; Q969H0; AlphaScreen FBW7–phospho-cyclin E peptide binding, activator screen; in the data active means normalized activity above about 1.9%;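 further: purified mutant Fbw7 with reduced substrate affinity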
Target sequence (Q969H0 whole entry, looked up): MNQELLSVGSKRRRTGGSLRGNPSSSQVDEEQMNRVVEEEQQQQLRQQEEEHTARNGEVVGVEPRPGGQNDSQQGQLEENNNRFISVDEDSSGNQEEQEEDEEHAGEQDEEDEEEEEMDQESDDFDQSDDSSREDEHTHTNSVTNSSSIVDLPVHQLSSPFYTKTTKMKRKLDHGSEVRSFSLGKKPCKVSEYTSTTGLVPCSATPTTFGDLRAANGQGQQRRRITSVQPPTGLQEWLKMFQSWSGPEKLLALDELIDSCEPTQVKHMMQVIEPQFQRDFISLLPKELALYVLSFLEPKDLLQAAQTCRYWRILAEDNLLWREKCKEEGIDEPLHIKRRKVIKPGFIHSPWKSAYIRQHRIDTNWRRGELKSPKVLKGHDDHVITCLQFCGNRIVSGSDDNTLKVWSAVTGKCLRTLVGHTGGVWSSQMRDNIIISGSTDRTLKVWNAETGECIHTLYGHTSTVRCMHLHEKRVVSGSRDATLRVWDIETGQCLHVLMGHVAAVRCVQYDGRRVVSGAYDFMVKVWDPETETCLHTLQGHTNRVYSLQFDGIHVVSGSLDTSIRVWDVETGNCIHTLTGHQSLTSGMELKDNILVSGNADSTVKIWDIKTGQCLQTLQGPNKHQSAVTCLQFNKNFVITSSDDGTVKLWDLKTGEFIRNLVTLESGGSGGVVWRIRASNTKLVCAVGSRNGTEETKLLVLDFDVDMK
MITF inh: human MITF inhibition, primary screen; AlphaScreen MITF homodimerization, bead proximity signal; inhibition, % at 2.6 µM; hit rate 0.91% among 650,000; AID 1259374; in the data active means inhibition above about 50%;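 further: 0% = vehicle wells with protein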
Starred values were filed as active, the others as inactive.

SMILES	GPR151 ag	TEAD-YAP block	FBW7 act	MITF inh
FC(F)(F)c1cccc(CN2CCSCC2)c1	1	3	0	18
CC1=C(C(=O)Nc2ccccc2)C(c2ccccc2)C(C#N)=C(SCC(=O)Nc2ccc(C)cc2C)N1 (configuration not stated)	3	9	0	13
NS(=O)(=O)c1ccc(NC(=O)CSc2nc(-c3ccccc3)cs2)cc1	-8	-17	0	10
COC(=O)c1cc(NC(=O)CN2C(=O)c3ccccc3C2=O)cc(C(=O)OC)c1	0	0	0	8
Cc1ccc(N(CC(O)Cn2c3ccccc3c3ccccc32)S(=O)(=O)c2ccc(C)cc2)cc1 (configuration not stated)	-2	-11	0	-6
COc1ccc(-c2nc(NCCO)c3ncn(C(C)C)c3n2)cc1	1	8	0	5
COc1ccc(C(=O)COC(=O)c2cccc(I)c2)c(OC)c1	-2	-14	0	14
CC(C)(N)COc1ncccc1C(=O)Nc1ccc2[nH]ncc2c1	-1	-11	0	43
O=C(Nc1nc2ccccc2[nH]1)c1ccccc1Cl	-11	83*	0	3
O=C(Nc1cc([N+](=O)[O-])ccc1F)c1cccc(F)c1	2	34*	0	12
O=C1NCCN(C2Cc3ccccc3C2)C1CC(=O)N1CC=C(c2ccccc2)CC1 (configuration not stated)	-1	12	0	-1
CCCCn1c(SCC(=O)NNC(C)=O)nc2c1c(=O)n(C)c(=O)n2C	0	3	1	2
Clc1ccc(-c2cnc3ccc(NCCc4ccccn4)nn23)cc1	1	29	1	18
COC(=O)c1ccc2c(c1)sc1nc(-c3ccccc3)cn12	-6	65*	0	-1
COc1cc(NC(=O)c2cccc(-n3cc(NS(=O)(=O)Cc4ccccc4)cn3)c2)cc(OC)c1OC	-1	39*	0	9
C=CCn1c(SC)nc(O)c(CC)c1=O	-1	1	1.9*	9
CCNC(=O)N1CCC(C(=O)NC(c2ccc(OC)cc2)c2ccccn2)CC1 (configuration not stated)	3	1	0	3
O=C(NCc1cccs1)C(=O)NC1CC1	0	2	0	3
Oc1c(C(O)(C(F)(F)F)C(F)(F)F)ccc2cccnc12	-2	49*	0	47
CC(C)(C)C1CCc2c(sc3nc(CCC(=O)N4CCN(c5ccccn5)CC4)[nH]c(=O)c23)C1 (configuration not stated)	2	78*	0	-3
Cc1ccccc1CN1CCN(C(=O)C(c2ccccc2)c2ccccc2)CC1	-1	2	0	38
O=S(=O)(NCc1ccccn1)c1ccc(Cc2ccc(S(=O)(=O)NCc3ccccn3)cc2)cc1	0	59*	0	8
Cc1ccc(OCC(=O)Nc2cc(Cl)ccc2O)cc1C	2	-9	0	1
CCOc1ccc(CN2CCN(c3ccccn3)CC2)cc1	0	11	0	25
O=C(Nc1nnc(-c2ccccc2)o1)c1ccc([N+](=O)[O-])o1	1	11	0	-14
SMILES	GPR151 ag	TEAD-YAP block	FBW7 act	MITF inh
CCOc1ccc(C2C(C(=O)NC3CCCCC3)c3ccccc3C(=O)N2CCN2CCOCC2)cc1 (configuration not stated)	0	2	0	-1
CC(=O)N(C1=C(N2CCCC2)C(=O)c2ccccc2C1=O)c1ccccc1C	-5	92*	0	31
CC(=O)C1=C(c2ccc(C3CCCCC3)cc2)N(C(C)=O)n2c(C)nnc2S1	0	41*	0	15
O=C(O)c1ccc(N/N=C/c2cccnc2)cc1	-8	33*	0	2
CCCCN(C)C(=O)CSc1nc2ccccc2c(=O)n1CC1CCC(C(=O)NCCc2ccccc2)CC1 (configuration not stated)	-2	-19	1.9*	20
COC(=O)c1cc(-c2ccc(C(C)C)cc2)n[nH]1	-1	-64	0	-13
Cc1cc(C)cc(NS(=O)(=O)c2ccc3c(c2)OCC(=O)N3)c1	1	-12	0	-8
O=C(c1cc2n(n1)C(C(F)(F)F)CC(c1ccc3c(c1)OCO3)N2)N1CCN(c2cccc(Cl)c2)CC1 (configuration not stated)	0	-6	3.7*	19
COc1cccc(CN2CCCCC2)c1	0	1	0	-5
O=C(Nc1ccc(-c2ccc(N3CCCCC3)nn2)cc1)c1cccs1	0	-17	7.4*	6
O=C(CSCC(=O)Nc1ccccc1)N/N=C/c1c(O)ccc2ccccc12	-2	74*	0	-51
